The values below come from PubChem BioAssay (NCATS).

Experiment [1] is described as follows: qHTS profiling of the MIPE4 collection as inhibitors of Plasmodium falciparum (3D7) proliferation (AID 743344).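 Also: scaled between DMSO vehicle wells and 0.29 µM artemisinin as full inhibition.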 The settings on record: P. falciparum 3D7 in erythrocytes, SYBR Green DNA fluorescence, 72 h; at 28.5 µM unless noted. An outline of the steps: (§1)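 Erythrocytes infected with P. falciparum (0.3% parasitemia, 2.5% hematocrit) incubated with compounds 72 h at 37 C, 5% CO2. Lysis with saponin/Triton buffer containing SYBR Green I, overnight at room temperature in the dark; DNA fluorescence (485/535 nm) normalised to 0.29 uM artemisinin and DMSO.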

Experiment [2] can be described thus: qHTS profiling of the MIPE4 collection as inhibitors of Plasmodium falciparum (DD2) proliferation (AID 743345). The conditions noted are these: P. falciparum Dd2 in erythrocytes, SYBR Green DNA, 72 h; at 28.5 µM unless noted. In short, it runs like this: as §1
On the technique in general: In qHTS, concentration-response curves come from the screen itself.

Experiment [3] can be described thus: qHTS profiling of the MIPE4 collection as inhibitors of Plasmodium falciparum (DD2) proliferation (Rep 2) (AID 743346). The settings on record: P. falciparum Dd2 in erythrocytes, SYBR Green DNA, 72 h; at 28.5 µM unless noted. An outline of the steps:
as §1

The nature of experiment [4]: qHTS profiling of the MIPE4 collection as inhibitors of Plasmodium falciparum (HB3) proliferation (AID 743347).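 Also: plate controls were DMSO vehicle wells for no effect and artemisinin wells for full effect.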 The conditions noted are these: P. falciparum HB3 in erythrocytes, SYBR Green DNA, 72 h; at 28.5 µM unless noted. An outline of the steps:
as §1

The nature of experiment [5]: High-throughput drug toxicity screening in the BPDCN cell line Gen2.2 (AID 1224824).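 Also: cells exposed to compounds for 48 h before reading.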 The settings on record: Gen2.2 BPDCN cells; at 45.8 µM (top of the series) unless noted. An outline of the steps: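 Gen2.2 cells, 500 per well in phenol red-free RPMI with 10% FBS, exposed to compounds 48 h at 37 C, 5% CO2; viability by CellTiter-Glo luminescence. Percent activity scaled to DMSO (100%) and 9.2 uM bortezomib final (0%).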

Experiment [6] can be described thus: High-throughput drug toxicity screening in the BPDCN cell line Cal-1 (AID 1224825). The settings on record: Cal-1 BPDCN cell viability, qHTS; at 45.8 µM (top of the series) unless noted. In short, it runs like this:
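Exponentially growing Cal-1 cells, 500 per well in phenol red-free RPMI with 10% FBS, were exposed to compounds for 48 h at 37 °C, 5% CO2. Viability was read by CellTiter-Glo luminescence and normalised to DMSO (100%) and 9.2 uM bortezomib (0%).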

The nature of experiment [7]: qHTS assay for measurement of the activity of small molecule inhibitors on Zika virus induced Caspase-3 activity in human iPSC derived neural progenitor cells (hNPCs) (AID 1224857; active = well fitted curve in the direction sought with a large enough effect; an effect the other way counts as inactive or inconclusive; also: nearly all actives have a fitted effect of over 65% in size; also: potency is read from the fitted curve at half-maximal effect). An outline of the steps:
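Cells were plated at 350 per well and grown 16 to 20 hours. Compound pretreatment lasted one hour, after which ZIKV (2 FFU/cell) was added for 6 hours. Percent inhibition was normalized between uninfected and infected controls.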

Experiment [8] is described as follows: qHTS Screen of the MIPE 4.0 Collection Against Ewings Sarcoma (TC71) (AID 1259253; active = well fitted curve in the direction sought with a large enough effect; an effect the other way counts as inactive or inconclusive; also: potency is read from the fitted curve at half-maximal effect; nearly all actives have a fitted effect of over 40% in size). An outline of the steps: (§2)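 Here, cells in 5% FBS RPMI were exposed for two days (48 h) to compound dilutions added four hours after plating. ATP-based CellTiter-Glo luminescence measured viability, normalized to vehicle and no-cell blanks.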
Experiment [9] in a line: qHTS Screen of the MIPE 4.0 Collection Against Ewings Sarcoma (EW8) (AID 1259255; active = well fitted curve in the direction sought with a large enough effect; an effect the other way counts as inactive or inconclusive; also: nearly all actives have a fitted effect of over 35% in size; also: potency is read from the fitted curve at half-maximal effect;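 as to viability: 100% = DMSO-treated cells and 0% = medium-only wells without cells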). In short, it runs like this:
as §2

A short description of experiment [10]: qHTS Screen of the MIPE 4.0 Collection Against Ewings Sarcoma (TC32) (AID 1259256; active = well fitted curve in the direction sought with a large enough effect; an effect the other way counts as inactive or inconclusive; also: nearly all actives have a fitted effect of over 45% in size; also: potency is read from the fitted curve at half-maximal effect). In short, it runs like this: as §2
Experiment [11] can be described thus: qHTS profiling for inhibitors of Plasmodium falciparum (HB3) proliferation (AID 743324; active = well fitted curve in the direction sought with a large enough effect; an effect the other way counts as inactive or inconclusive;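 also: 100% = DMSO vehicle wells and 0% = artemisinin-treated control wells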). The conditions noted are these: Plasmodium falciparum HB3 blood-stage proliferation; at 28.7 µM (top of the series) unless noted. An outline of the steps:
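P. falciparum HB3 grown in erythrocytes (0.3% parasitemia, 2.5% hematocrit final) with compound for 72 h at 37 C, 5% CO2. Parasite DNA detected by SYBR Green after saponin/triton lysis overnight; normalized to 0.29 uM artemisinin and DMSO.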

Experiment [12] in a line: qHTS Screen of the MIPE 4.0 Collection Against Ewings Sarcoma (RDES) (AID 1259252; active = well fitted curve in the direction sought with a large enough effect; an effect the other way counts as inactive or inconclusive; also: nearly all actives have a fitted effect of over 35% in size; also: potency is read from the fitted curve at half-maximal effect). In short, it runs like this: as §2
The nature of experiment [13]: Identifying Small Molecule Inhibitors of Pancreatic Cancer Stem Cells (A278, Adherent) (AID 1259361; active = well fitted curve in the direction sought with a large enough effect; an effect the other way counts as inactive or inconclusive; also: nearly all actives have a fitted effect of over 35% in size). In short, it runs like this: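 Luminescent ATP readout (CellTiter-Glo) quantifies surviving cells after a 48 h drug incubation. Normalization uses DMSO wells as no inhibition and media-only wells as full inhibition; bortezomib served as positive control.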
The nature of experiment [14]: qHTS assay to identify small molecule inhibitors of chordoma cells - UCH-1 (AID 1259355; active = well fitted curve in the direction sought with a large enough effect; an effect the other way counts as inactive or inconclusive; also: % is scaled to controls: 0 for no effect and ±100 for the full control effect; nearly all actives have a fitted effect of over 55% in size). In short, it runs like this:
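Luminescent ATP read-out (CellTiter-Glo, 30min at room temperature) measured viability of UCH-1 cells exposed for 48hr to test drugs at 15 concentrations, co-dosed with a five-agent combination of auranofin, camptothecin, doxorubicin, rubitecan and topotecan.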

Structures are written as SMILES. Results filed as inconclusive are left out. The source made the active and inactive calls. Unless noted, no rule for the calls is given here.

For the molecule `COc1nccc(-c2c(-c3ccc(F)cc3)ncn2C2CCNCC2)n1`, the parasite growth, % of DMSO control in experiment [1] came out at 36.4%. The molecule further showed a parasite growth remaining, % of DMSO control (lower = more inhibition) in experiment [2] of 51.4%. In experiment [3], the parasite growth, % of control (lower = inhibition) came out at 41%. This molecule displayed a growth, % of control in experiment [4] of 35.6%. The cell viability, % of control (lower = more cytotoxic) in [5] was determined as 136%. In addition, in experiment [6], the viability (% of control) is 73.4%. The Potency entry in experiment [7] is “inactive”. In addition, the figures for the Potency in [8], in [9] and in [10] were 5.9 µM (active), 9.35 µM (active) and 16.6 µM (active), respectively.
Molecule `CCCCn1c(=O)n(Cc2ccccc2F)c(=O)c2[nH]c(Cc3ccc(NC(C)=O)cc3)nc21` showed a remaining proliferation (% of control), lower = more inhibition in [11] of 30.8%. The same molecule registered a parasite growth, % of DMSO control in experiment [1] of 115%. The molecule further registered a parasite growth remaining, % of DMSO control (lower = more inhibition) in [2] of 85.9%. In experiment [3], this molecule came in with a parasite growth, % of control (lower = inhibition) of 43.7%. The cell viability, % of control (lower = more cytotoxic) in experiment [5] stood at 50.4%. The molecule further displayed a viability (% of control) in experiment [6] of 86%. In addition, the Potency result in [7], in experiment [12] and in experiment [10] was “inactive” throughout. In addition, the IC50 (viability decrease) in experiment [13] was 13.2 µM (active).
Molecule `NC(=O)c1nnn(Cc2cc(Cl)c(C(=O)c3ccc(Cl)cc3)c(Cl)c2)c1N` returned a parasite growth, % of DMSO control in [1] of 23.3%. The molecule also showed a parasite growth remaining, % of DMSO control (lower = more inhibition) in experiment [2] of 33.4%. Further, the parasite growth, % of control (lower = inhibition) in [3] was 37%. For the same molecule, in experiment [5], the cell viability, % of control (lower = more cytotoxic) stood at 390%. In [6], the viability (% of control) came to 45.1%. In addition, the Potency entry in [7] is “inactive”. Also, the Potency was 18.7 µM (active) in [8] and 20.9 µM (active) in experiment [10].
Regarding `CN1CC(=O)NC1=NC(=O)Nc1cccc(Cl)c1`, in [1], the parasite growth, % of DMSO control was 78.1%. The molecule further had a parasite growth remaining, % of DMSO control (lower = more inhibition) in experiment [2] of 83.9%. In [3], this molecule had a parasite growth, % of control (lower = inhibition) of 23.4%. In experiment [4], this molecule gave a growth, % of control of 98.8%. For the same molecule, the cell viability, % of control (lower = more cytotoxic) in experiment [5] stood at 3.29%. In experiment [6], this molecule gave a viability (% of control) of 31.9%. Moreover, the Potency entry in experiment [7], in experiment [12], in [9] and in [10] was “inactive” each time.
In [1], `FC(F)(F)c1ccc(C=Cc2nc(COc3ccc(CCCCn4ccnn4)cc3)co2)cc1` displayed a parasite growth, % of DMSO control of 77.3%. This molecule also gave a parasite growth remaining, % of DMSO control (lower = more inhibition) in [2] of 85.5%. Further, the parasite growth, % of control (lower = inhibition) in [3] turned out to be 62.6%. The growth, % of control in [4] was found to be 83.1%. Moreover, the cell viability, % of control (lower = more cytotoxic) in experiment [5] stood at 102%. Besides, the viability (% of control) in experiment [6] turned out to be 17.8%. Besides, in experiment [7], the Potency result is “inactive”. Moreover, the Potency in experiment [12] was 0.059 µM (active); in experiment [9] it was 0.743 µM (active); in experiment [10] it was 0.0332 µM (active).
As to `CN1CC(=O)N2C(Cc3c([nH]c4ccccc34)[C@H]2c2ccc3c(c2)OCO3)C1=O` (some centres undefined), the parasite growth, % of DMSO control in experiment [1] stood at 14%. Also, in experiment [2], the parasite growth remaining, % of DMSO control (lower = more inhibition) came out at 17.5%. Also, the parasite growth, % of control (lower = inhibition) in experiment [3] is 23.9%. The growth, % of control in [4] was determined as 11.5%. Moreover, the cell viability, % of control (lower = more cytotoxic) in experiment [5] stood at 110%. The viability (% of control) in experiment [6] came to 85.7%. For the same molecule, the Potency in [7] was 3.72 µM (active). Also, the Potency entry in [12], in [9] and in experiment [10] was “inactive” each time. Moreover, the call in experiment [14] was inactive.
